Shown are actives, neighbours in structure and some others; about 4.6% of the full set was active somewhere.
TRHR PAM: allosteric enhancers of human TRH receptor; P34981; TRHR cells, fluo-8 calcium fluorescence, EC20 TRH enhancement; enhancement, % at 2 µM; 360,000 compounds, 0.66% hits; AID 493056; in the data active = enhancement above about 30%; note: 0% is about no effect
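Enhancer read-out: after compound pinning and an initial kinetic agonist-mode read, an EC20 of TRH (10 nM final) was injected and fluo-8 calcium signal (Ex 480/Em 530) followed at 1 s/cycle for 100 cycles in TRHR-expressing cells.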
D1 agonist: activates the human D1 dopamine receptor; P21728; HEK293 T-REx D1 cells, calcium flux, agonist mode; activation, % at 2 µM; 360,000 compounds, 1% hits; AID 504660; note: 0% is about no effect
Target sequence (P21728 whole entry, looked up): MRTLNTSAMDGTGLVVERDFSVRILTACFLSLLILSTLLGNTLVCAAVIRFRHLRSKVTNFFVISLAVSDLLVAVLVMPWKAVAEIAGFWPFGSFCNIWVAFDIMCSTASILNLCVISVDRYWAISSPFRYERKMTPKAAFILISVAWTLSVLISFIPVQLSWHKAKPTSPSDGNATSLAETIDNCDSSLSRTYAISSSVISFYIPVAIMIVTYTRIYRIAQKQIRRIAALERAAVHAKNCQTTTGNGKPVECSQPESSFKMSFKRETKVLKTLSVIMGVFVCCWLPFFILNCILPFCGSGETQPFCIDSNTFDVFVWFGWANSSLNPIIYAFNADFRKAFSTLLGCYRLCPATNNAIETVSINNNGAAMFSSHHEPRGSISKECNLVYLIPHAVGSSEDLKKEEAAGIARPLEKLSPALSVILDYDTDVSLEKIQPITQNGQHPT
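Inducible HEK293 T-REx D1 cells, force-coupled to calcium signalling, were plated at 4000 cells/well with tetracycline and held overnight at 30 C. After no-wash calcium dye loading, compound-evoked calcium rise over 180 s flagged agonists.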
D1 antagonist: antagonists of human D1 dopamine receptor; P21728; HEK293 TREx D1 cells, calcium flux, dopamine EC80; hits give low values; activity change, negative = inhibition, % at 10 µM; 360,000 compounds, 3.2% hits; in the data active = activity change below about -30%; note: % is set by controls: 0 for no effect and ±100 for the full control effect
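Tetracycline-induced HEK293 T-REx cells with force-coupled D1 receptor were loaded with a no-wash calcium dye. Compound was added after a 10 s baseline and read kinetically for 180 s; EC80 dopamine was then added and calcium flux followed another 180 s.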
TRHR agonist: agonists of human TRH receptor; P34981; TRHR cells, calcium flux fluo-8, FDSS agonist mode; activation, % at 2 µM; 360,000 compounds, 0.18% hits; note: 0% is about no effect
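Read-out: compound-evoked intracellular calcium rise in TRHR cells, fluo-8 dye, kinetic FDSS fluorescence at 1 s/cycle following a 10-cycle baseline. Cells cultured overnight before dye loading (30 min–1.5 h, RT).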
D1 potentiator: potentiators of human D1 dopamine receptor; P21728; HEK293 TREx D1 cells, calcium flux, dopamine EC20 potentiation; potentiation, % at 10 µM; 360,000 compounds, 0.036% hits; in the data active = potentiation above about 30%; note: 0% is about no effect
An asterisk follows results filed as active; / = no result given. Cut-off read from the data, not from the text of the source, unless noted: active = activation above about 30%; inactive = the rest.

SMILES | TRHR PAM | D1 agonist | D1 antagonist | TRHR agonist | D1 potentiator
COc1ccc(S(=O)(=O)N(CCc2ccccc2)CC(=O)Nc2cccc(OC)c2)cc1 | 9.6 | 30.9* | -31.2* | -0.2 | -0.2
O=C(Cc1ccsc1)Nc1ccc(S(=O)(=O)C(F)F)cc1 | 1.0 | 12.7 | -13.9 | -2.2 | -5.2
CCCCNC(=O)CSc1nc2ccccc2nc1Cc1ccc(Cl)cc1 | 1.0 | 0.6 | -0.9 | -0.2 | -2.6
CCOc1ccc(CNC(=O)c2cnc(SC)nc2C)cc1 | -1.6 | 6.5 | -21.4 | 0.5 | -1.8
CC(=O)N1CCc2c(sc3c2c(=O)n(-c2ccccc2)c(=O)n3Cc2cccc(C(F)(F)F)c2)C1 | 0.0 | 2.6 | 7.7 | 2.4 | 6.3
Cc1cccc(C)c1NC(=O)CN(C)C(=O)CSCc1c(C)noc1C | 13.4 | 0.1 | 18.2 | -0.8 | -0.8
O=C(N1CCc2cc([S+](=O)([O-])N3CCN([S+](=O)([O-])c4c(F)cccc4F)CC3)ccc2C1)C(F)(F)F | 1.4 | 2.0 | 1.1 | 1.3 | 1.6
Cc1nnc2ccc(N3CCN(C(=O)c4ccccc4)CC3)nn12 | 0.2 | 0.4 | -61.6* | 0.1 | -1.6
O=C(CCCn1c(=O)c2ccccc2n(CC(=O)Nc2ccc(F)cc2F)c1=O)NCc1ccccc1Cl | 1.1 | 9.9 | -12.0 | -1.5 | -1.6
O=C(O)COc1ccccc1/C=N/NC(=O)CNC(=O)c1ccco1 | 2.7 | 2.1 | -58.1* | 0.2 | -3.4
O=C(Cn1nnc(-c2ccc(Cl)cc2)n1)NC1CCN(Cc2ccccc2)CC1 | -2.2 | 37.2* | -59.5* | -0.4 | -10.0
COC(=O)c1c(C)oc2ccc(N(C(C)=O)S(=O)(=O)c3ccccc3)cc12 | -3.8 | 2.3 | -66.3* | -0.3 | -9.9
Cc1ccc(S(=O)(=O)NCCC(=O)N2CCCCC2)cc1 | -5.0 | -0.8 | 2.5 | -0.3 | 0.1
CC(=O)Nc1ccc(NC(=O)CN(C)S(=O)(=O)c2ccc3nc(C)sc3c2)cc1 | -1.9 | 3.0 | -0.8 | -0.2 | -0.7
CC(=O)Nc1ccc(NS(=O)(=O)c2c(C)nc3sccn3c2=O)cc1 | 1.9 | 1.1 | -4.4 | 0.0 | -4.4
CCCCc1nc2ccccc2n2c(-c3ccc(OC)cc3)c3c(=O)n(C)c(=O)n(C)c3c12 | -2.4 | 0.7 | 1.0 | -0.7 | 1.4
O=Cc1ccc(-c2ccc(F)cc2)o1 | 4.6 | 0.3 | -2.9 | -0.4 | 7.5
COc1ccc(CN(C(=O)Cn2nnc(-c3ccc(C)o3)n2)C(C(=O)NCC2CCCO2)c2ccco2)cc1 (stereo unspecified) | -0.8 | -0.2 | -41.6* | 0.2 | -5.8
O=C(C1CCN(S(=O)(=O)c2ccccc2)CC1)N1CCc2ccccc21 | 59.7* | 332.6* | 7.6 | 247.1* | -2.4
O=C(Nc1cccc([N+](=O)[O-])c1)C1CCN(C(=O)Cc2ccccc2)CC1 | -6.0 | 6.8 | -30.3* | 0.6 | -2.5
CCOC(=O)C(CC)n1cnc2c(cnn2-c2ccc(Cl)cc2)c1=O (stereo unspecified) | -2.5 | 10.5 | -32.4* | 0.0 | -3.5
Cc1cc(C)cc(Nc2cc(C)nc3nc(-c4ccco4)nn23)c1 | 0.4 | 2.8 | -39.4* | -0.3 | 0.0
O=C1CC(c2ccc(S(=O)(=O)NCc3ccncc3)cc2)CN1 (stereo unspecified) | 9.1 | 1.6 | -34.4* | 0.8 | -3.0
CCN1CCCC1CN=Cc1c(O)n(-c2ccccc2)c(=O)c2ccccc12 (stereo unspecified) | 9.0 | 1.3 | -78.0* | -0.2 | -7.8
CC(=O)N(C(C)=O)N1C(=O)c2cccc3c(N4CCOCC4)ccc(c23)C1=O | -0.5 | 30.6* | -1.8 | 14.6 | -2.9
SMILES | TRHR PAM | D1 agonist | D1 antagonist | TRHR agonist | D1 potentiator
Cc1cc2nc3c(=O)[nH]c(=S)[nH]c3nc2cc1NC(=O)C(F)(F)F | 3.4 | 64.0* | 0.4 | 4.0 | 1.1
O=[N+]([O-])c1cc(Cl)c2cccnc2c1O | 1.6 | 30.1* | -11.9 | 6.1 | -2.7
CCOC(=O)c1ccccc1NC(=O)c1c(C)oc2ncnc(N3CCOCC3)c12 | 6.5 | 17.5 | 13.3 | 4.5 | 3.8
Cc1cccc(C(=O)NCCc2csc(C)n2)c1 | 12.4 | -1.3 | -85.4* | -0.1 | -9.1
CCOc1cc(NC(=S)Nc2ccc(Cl)cc2)c(OCC)cc1NC(C)=O | 8.3 | 8.9 | -40.0* | 0.5 | 1.1
Cc1ccc(Cl)cc1N1CCN(C(=O)c2ccc3nc[nH]c3c2)CC1 | 2.3 | 7.2 | -0.6 | 0.8 | -5.0
CC(=O)c1c(C)[nH]c(C(=O)Nc2nc(-c3ccc(-c4ccccc4)cc3)cs2)c1C | -1.4 | 5.4 | -11.5 | 0.0 | -5.2
CCc1nn2c(=O)c(S(=O)(=O)Nc3ccc(OC)c(Cl)c3)c(C)nc2s1 | -1.7 | 11.0 | 5.9 | 0.9 | -1.8
Cc1c(N=Nc2c(-c3ccc([N+](=O)[O-])cc3)[nH]n(C(N)=S)c2=O)cccc1[N+](=O)[O-] | -1.1 | 22.6 | -28.4 | -0.2 | -5.5
O=c1c2oc3ccccc3c2n(Cc2ccccc2Cl)c(=O)n1Cc1ccc2c(c1)OCO2 | 0.3 | 2.5 | 4.3 | -0.1 | -4.0
CSc1nsc(/C=C/Nc2cccc(Cl)c2)c1C#N | -3.1 | 7.2 | -33.2* | 1.9 | -8.4
CCOC(=O)c1sc2ccccc2c1S(=O)(=O)N1CCN(c2cccc(C)c2)C(C)C1 (stereo unspecified) | -6.6 | 0.3 | 7.4 | 0.3 | -4.6
CCOc1ccc(CCNC(=O)c2nnc(Cc3ccc(Cl)cc3Cl)o2)cc1OCC | -3.3 | 5.4 | -3.5 | -0.4 | -2.3
CC(OC(=O)c1ccc2c(=O)n3c(nc2c1)CCCCC3)C(=O)Nc1ccc(F)cc1Cl (stereo unspecified) | 0.9 | 0.2 | -37.0* | 0.1 | -4.2
N/C(COc1ccccc1)=N\NS(=O)(=O)c1ccccc1 | 31.0* | 3.3 | 4.6 | -0.1 | -5.8
CC(C)c1ccc(NC(=S)NC2CCN(Cc3ccccc3)CC2)cc1 | 1.3 | 36.4* | -27.0 | 0.9 | -7.0
Cc1cc(C)cc(N=Cc2[nH]c3ccc(Br)c(Cl)c3c2O)c1 | 1.2 | 54.9* | -4.2 | 35.8* | -3.8
CCOC(=O)c1cccc(NC(=O)CCc2c(C)nn(-c3ccc(N4CCOCC4)nn3)c2C)c1 | -3.0 | -0.5 | 10.5 | -0.5 | -1.9
O=C(Cn1nc2c(cc1=O)CCCC2)Nc1ccc(F)cc1F | 0.4 | 0.3 | 6.6 | 0.2 | -6.7
CNS(=O)(=O)c1cccc(C(=O)OCC(=O)c2cc(C)n(CC3CCCO3)c2C)c1 (stereo unspecified) | -1.5 | 11.5 | -12.5 | 0.5 | 1.0
N#C/C(=C\c1cccnc1)c1nc2c(s1)CCCC2 | 1.1 | 3.7 | 2.5 | 2.1 | 1.9
O=C(CN1CCN(c2ccccc2O)CC1)Nc1ccccc1C(=O)NCCc1ccccc1 | 10.1 | -0.2 | -41.0* | -0.4 | 4.8
Cc1cc(C(=O)COC(=O)c2ccc(O)cc2)c(C)n1CCc1ccc(F)cc1 | 33.3* | 11.9 | -1.1 | 1.0 | -7.5
CC(=O)N1CCCc2ccc(NC(=O)c3ccc(OC(C)C)cc3)cc21 | -3.3 | -1.8 | -4.9 | -0.2 | -0.6
